The values that follow come from PubChem BioAssay (NCATS).

Activity calls are given as the source filed them. Calls come from the whole dose curve; as a rule, active = well fitted activation curve with a large enough effect; inconclusive = small, poorly fitted or top-dose-only effect; inactive = flat fitted curve, though single readings scatter.

A short description of this assay: Cellular Toxicity (caspase-3) HepG2 (AID 654).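 Note: cells exposed to compound for 16 hours before reading.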 As to conditions: HepG2 caspase-3 activation, luminescence, 0% = DMSO only, 100% = tamoxifen; series mostly up to 92.2 µM. An excerpt:
NIH Chemical Genomics Center [NCGC]
NIH Molecular Libraries Screening Centers Network [MLSCN]
National Institutes of Environmental Health Sciences [NIEHS]
National Toxicology Program [NTP]
We have developed a 1536-well cell-based assay for quantitative high throughput screening (qHTS) against a number of cell lines to determine in vitro caspase 3/7 of small molecules. This particular assay uses the HepG2 cell line which is derived from human hepatocellular carcinoma.
NCGC Assay Protocol Summary:
The Caspase-Glo 3/7 assay (Promega) is a homogeneous method to measure caspase-3 and caspase-7 activities in cultured cells. The quantitation of caspase 3/7 activity is based on the cleavage of a peptide-aminoluciferin substrate. After caspase cleaves the substrate the free aminoluciferin is liberated and serves as the substrate of luciferase, which generates the light. The luminescent signal is proportional to amount of caspase 3/7 activity present.
Using the Caspase-Glo 3/7 assay, the amount of caspase 3/7 activity was measured in the HepG2 cell line with complete culture medium following compound treatment for 16 hours. The assay was performed in opaque white 1536-well plates. In the screen, tamoxifen and doxorubicin were used as positive controls. Library compounds were measured for their ability to cause the activation of caspase 3/7 in the cell line, as reflected by an increase in luminescence signal, in a concentration-dependent manner. Data were normalized to the controls for basal activity (DMSO only) and 100% stimulation (100 uM tamoxifen). AC50 values were determined from concentration-response data modeled with the standard Hill equation.
qHTS protocol for caspase 3/7 assay in HepG2 cells
[Step] [Parameter] [Value] [Description]
1. Reagent; 5 uL; 1500 HepG2 cells/well
2. Time; 5 hr; 37 °C incubation
4. Controls; 23 nL; Tamoxifen 0.23 uM to 100 uM & Doxorubicin 7.0 pM to 100 uM
5. Time; 16 hr; 37 °C incubation
6. Reagent; 5 uL; Caspase-Glo 3/7 reagent
7. Time; 20 min; Room Temperature
8. Detection; Luminescence; Viewlux plate reader
Keywords: caspase 3/7, apoptosis, HepG2 cell line, luminescence, NTPHTS, NTPHTS_NCGC, NIEHS, EPA, DSSTox, MLSMR, MLSCN, NIH Roadmap, qHTS, NCGC
With `CC(=O)[O-].CC(=O)[O-].O.O.[Cd+2]`, the call was inactive.

On to `CC(C)CC(C)Nc1ccc(Nc2ccccc2)cc1` (configuration not stated), for which the result was inactive.

Turning to `c1ccc2cc3c(cc2c1)-c1cccc2cccc-3c12`, the outcome was inactive.

For `O=C(O)C1C(C(=O)O)C2(Cl)C(Cl)=C(Cl)C1(Cl)C2(Cl)Cl` (configuration not stated), the result was inactive.

Consider `COP(=O)(OC)O/C(=C\Cl)c1cc(Cl)c(Cl)cc1Cl`, for which the call was inactive.

On to `N#CSCSC#N`, for which the call was inactive.

With `O=[N+]([O-])C(Br)Br`, the outcome was inactive.

Regarding `O=C(CCl)c1ccccc1`, the molecule was called inactive.

For `C#CCO`, the molecule was classed as inactive.

On to `CCCCCCCCn1sccc1=O`, for which the molecule was classed as inactive.

On to `[Cd+2].[Cl-].[Cl-]`, for which the call was inactive.

For the molecule `[CH3][Hg][Cl]`, the call was inactive.

For `C[C@@H]1CC[C@@]2(OC1)O[C@H]1[C@@H](O)[C@H]3[C@@H]4CC[C@H]5C[C@@H](O[C@@H]6O[C@H](CO)[C@H](O[C@@H]7O[C@H](CO)[C@@H](O)[C@H](O[C@@H]8OC[C@@H](O)[C@H](O)[C@H]8O)[C@H]7O[C@@H]7O[C@H](CO)[C@@H](O)[C@H](O[C@@H]8O[C@H](CO)[C@@H](O)[C@H](O)[C@H]8O)[C@H]7O)[C@H](O)[C@H]6O)[C@H](O)C[C@]5(C)[C@H]4CC[C@]3(C)[C@H]1[C@@H]2C`, the outcome was inactive.

With `Clc1ccc(C(c2ccc(Cl)cc2)C(Cl)Cl)cc1`, the call was inactive.

`C(=NC1CCCCC1)=NC1CCCCC1`: the molecule was called inactive.

Turning to `Oc1c(Br)c(Br)c(Br)c(Br)c1Br`, the molecule was classed as inactive.

As to `Nc1ccccc1C(=O)OCCc1ccccc1`, the outcome was inactive.

As for `ClC1=C(Cl)C2(Cl)C3C(Cl)C(Cl)CC3C1(Cl)C2(Cl)Cl` (configuration not stated), the molecule was classed as inactive.

Take `FC(F)(F)c1ccc(Cl)cc1`: the molecule was called inactive.

With `OC(c1ccc(Cl)cc1)(c1ccc(Cl)cc1)C(Cl)(Cl)Cl`, the call was inactive.

For the molecule `N#CC(Cl)Cl`, the outcome was inactive.

Regarding `CN(C)c1ccc(N=O)cc1`, the molecule was classed as inactive.
